# Where two headings read alike, the source gives them in different places.
# Legend:
# CDKL5 = tested on: CDKL5; parameters: species or system human, MV4-11 + K-562 + COLO205 + SK-N-BE2 + OVCAR-8; details: read-out: apparent Kd, compound concentrations: 100 nM and 1000 nM (sheet 'Samples'), n = 1
# CLK1 = tested on: CLK1; parameters: species or system human, MV4-11 + K-562 + COLO205 + SK-N-BE2 + OVCAR-8; details: read-out: apparent Kd, n = 1
# CLK4 = tested on: CLK4; parameters: species or system human, MV4-11 + K-562 + COLO205 + SK-N-BE2 + OVCAR-8; details: read-out: apparent Kd, n = 1
# ERN2 = tested on: ERN2; parameters: species or system human, MV4-11 + K-562 + COLO205 + SK-N-BE2 + OVCAR-8; details: read-out: apparent Kd; compound concentrations: 100 nM and 1000 nM (sheet 'Samples'), CATDS: 0.122228474485695; n = 1
# GSK3A = tested on: GSK3A; parameters: species or system human, MV4-11 + K-562 + COLO205 + SK-N-BE2 + OVCAR-8; details: read-out: apparent Kd; compound concentrations: 100 nM and 1000 nM (sheet 'Samples'), CATDS: 0.15449009445540701; n = 1
# GSK3B = tested on: GSK3B; parameters: species or system human, MV4-11 + K-562 + COLO205 + SK-N-BE2 + OVCAR-8; details: read-out: apparent Kd; compound concentrations: 100 nM and 1000 nM (sheet 'Samples'), CATDS: 0.15136404639572901; n = 1
# PAK4 = tested on: PAK4; parameters: species or system human, MV4-11 + K-562 + COLO205 + SK-N-BE2 + OVCAR-8; details: read-out: apparent Kd; compound concentrations: 100 nM and 1000 nM (sheet 'Samples'), CATDS: 0.121686694160256; n = 1
# Q6ZSR9 = Q6ZSR9 (human, UniProt Q6ZSR9); parameters: species or system MV4-11 + K-562 + COLO205 + SK-N-BE2 + OVCAR-8; details: read-out: apparent Kd; compound concentrations: 100 nM and 1000 nM (sheet 'Samples'), CATDS: 0.110463614954163; n = 1
# Chain of Q6ZSR9 (Q6ZSR9 whole entry, looked up): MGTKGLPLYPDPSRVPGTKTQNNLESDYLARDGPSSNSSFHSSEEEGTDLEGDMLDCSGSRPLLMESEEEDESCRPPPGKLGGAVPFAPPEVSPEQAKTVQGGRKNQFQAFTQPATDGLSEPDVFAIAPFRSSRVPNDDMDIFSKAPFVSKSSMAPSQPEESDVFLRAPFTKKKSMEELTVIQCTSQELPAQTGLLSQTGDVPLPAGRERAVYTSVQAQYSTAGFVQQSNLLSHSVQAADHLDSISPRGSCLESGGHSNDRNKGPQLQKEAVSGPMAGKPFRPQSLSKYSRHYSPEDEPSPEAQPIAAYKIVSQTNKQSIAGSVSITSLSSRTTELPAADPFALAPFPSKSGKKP
# TESK1 = tested on: TESK1; parameters: species or system human, MV4-11 + K-562 + COLO205 + SK-N-BE2 + OVCAR-8; details: read-out: apparent Kd; compound concentrations: 100 nM and 1000 nM (sheet 'Samples'), CATDS: 0.50795455679108803; n = 1
# CLK2 = tested on: CLK2; parameters: species or system human, MV4-11 + K-562 + COLO205 + SK-N-BE2 + OVCAR-8; details: read-out: apparent Kd; compound concentrations:100 nM and 1000 nM (sheet 'Samples'); n = 1
# GAK = tested on: GAK; parameters: species or system human, MV4-11 + K-562 + COLO205 + SK-N-BE2 + OVCAR-8; details: read-out: apparent Kd; compound concentrations:100 nM and 1000 nM (sheet 'Samples'); n = 1
# MAPK10 = tested on: MAPK10; parameters: species or system human, MV4-11 + K-562 + COLO205 + SK-N-BE2 + OVCAR-8; details: read-out: apparent Kd; compound concentrations:100 nM and 1000 nM (sheet 'Samples'); n = 1
# MAPK8 = tested on: MAPK8; parameters: species or system human, MV4-11 + K-562 + COLO205 + SK-N-BE2 + OVCAR-8; details: read-out: apparent Kd; compound concentrations:100 nM and 1000 nM (sheet 'Samples'); n = 1
# MAPK9 = tested on: MAPK9; parameters: species or system human, MV4-11 + K-562 + COLO205 + SK-N-BE2 + OVCAR-8; details: read-out: apparent Kd; compound concentrations:100 nM and 1000 nM (sheet 'Samples'); n = 1
# PTK2B = tested on: PTK2B; parameters: species or system human, MV4-11 + K-562 + COLO205 + SK-N-BE2 + OVCAR-8; details: read-out: apparent Kd; compound concentrations:100 nM and 1000 nM (sheet 'Samples'); n = 1
# PTK2 = tested on: PTK2; parameters: species or system human, MV4-11 + K-562 + COLO205 + SK-N-BE2 + OVCAR-8; details: read-out: apparent Kd; compound concentrations:100 nM and 1000 nM (sheet 'Samples'); n = 1
# TNK1 = tested on: TNK1; parameters: species or system human, MV4-11 + K-562 + COLO205 + SK-N-BE2 + OVCAR-8; details: read-out: apparent Kd; compound concentrations:100 nM and 1000 nM (sheet 'Samples'); n = 1
# TTK = tested on: TTK; parameters: species or system human, MV4-11 + K-562 + COLO205 + SK-N-BE2 + OVCAR-8; details: read-out: apparent Kd; compound concentrations:100 nM and 1000 nM (sheet 'Samples'); n = 1
# CIT = tested on: CIT; parameters: species or system human, MV4-11 + K-562 + COLO205 + SK-N-BE2 + OVCAR-8; details: read-out: apparent Kd; compound concentrations:100 nM and 1000 nM (sheet 'Samples'); n = 1
# CSNK1A1 = tested on: CSNK1A1; parameters: species or system human, MV4-11 + K-562 + COLO205 + SK-N-BE2 + OVCAR-8; details: read-out: apparent Kd; compound concentrations:100 nM and 1000 nM (sheet 'Samples'); n = 1
# CSNK1D = tested on: CSNK1D; parameters: species or system human, MV4-11 + K-562 + COLO205 + SK-N-BE2 + OVCAR-8; details: read-out: apparent Kd; compound concentrations:100 nM and 1000 nM (sheet 'Samples'); n = 1
# CSNK1E = tested on: CSNK1E; parameters: species or system human, MV4-11 + K-562 + COLO205 + SK-N-BE2 + OVCAR-8; details: read-out: apparent Kd; compound concentrations:100 nM and 1000 nM (sheet 'Samples'); n = 1
# MAPK14 = tested on: MAPK14; parameters: species or system human, MV4-11 + K-562 + COLO205 + SK-N-BE2 + OVCAR-8; details: read-out: apparent Kd; compound concentrations: 100 nM and 1000 nM (sheet 'Samples'), CATDS: 6.0932890746218903E-2; n = 1
# MAPKAPK2 = tested on: MAPKAPK2; parameters: species or system human, MV4-11 + K-562 + COLO205 + SK-N-BE2 + OVCAR-8; details: read-out: apparent Kd; compound concentrations:100 nM and 1000 nM (sheet 'Samples'); n = 1
# PIK3CD = tested on: PIK3CD; parameters: species or system human, MV4-11 + K-562 + COLO205 + SK-N-BE2 + OVCAR-8; details: read-out: apparent Kd; compound concentrations:100 nM and 1000 nM (sheet 'Samples'); n = 1
# PKN3 = tested on: PKN3; parameters: species or system human, MV4-11 + K-562 + COLO205 + SK-N-BE2 + OVCAR-8; details: read-out: apparent Kd; compound concentrations:100 nM and 1000 nM (sheet 'Samples'); n = 1
# PRKX = tested on: PRKX; parameters: species or system human, MV4-11 + K-562 + COLO205 + SK-N-BE2 + OVCAR-8; details: read-out: apparent Kd; compound concentrations:100 nM and 1000 nM (sheet 'Samples'); n = 1
# PSMC3 = tested on: PSMC3; parameters: species or system human, MV4-11 + K-562 + COLO205 + SK-N-BE2 + OVCAR-8; details: read-out: apparent Kd; compound concentrations:100 nM and 1000 nM (sheet 'Samples'); n = 1
# RIPK2 = tested on: RIPK2; parameters: species or system human, MV4-11 + K-562 + COLO205 + SK-N-BE2 + OVCAR-8; details: read-out: apparent Kd; compound concentrations:100 nM and 1000 nM (sheet 'Samples'); n = 1
# SIK3 = tested on: SIK3; parameters: species or system human, MV4-11 + K-562 + COLO205 + SK-N-BE2 + OVCAR-8; details: read-out: apparent Kd; compound concentrations:100 nM and 1000 nM (sheet 'Samples'); n = 1
# TGFBR2 = tested on: TGFBR2; parameters: species or system human, MV4-11 + K-562 + COLO205 + SK-N-BE2 + OVCAR-8; details: read-out: apparent Kd; compound concentrations:100 nM and 1000 nM (sheet 'Samples'); n = 1
# [1] = compound concentrations:100 nM and 1000 nM (sheet 'Samples')
smiles,measurement,setting,value
Cn1cc(C2=C(c3cn(C)c4c([N+](=O)[O-])cccc34)C(=O)NC2=O)c2ccccc21 [RO0317452-000],potency estimated from few doses,CDKL5; CATDS: 0.10582240505262699,2010 nM
same,potency estimated from few doses,"CLK1; compound concentrations: 100 nM and 1000 nM (sheet 'Samples'), CATDS: 0.119262646968794",1520 nM
same,potency estimated from few doses,"CLK4; compound concentrations: 100 nM and 1000 nM (sheet 'Samples'), CATDS: 0.13099506977266501",1260 nM
same,potency estimated from few doses,ERN2,1450 nM
same,potency estimated from few doses,GSK3A,933 nM
same,potency estimated from few doses,GSK3B,967 nM
same,potency estimated from few doses,PAK4,1460 nM
same,potency estimated from few doses,Q6ZSR9,1810 nM
CCn1c(-c2c(N)noc2C)nc2cnccc21 [SB-737856],potency estimated from few doses,CDKL5; CATDS: 0.49229073825052599,1930 nM
same,potency estimated from few doses,TESK1,1820 nM
COc1cc(N2CCN(C(C)C)CC2)ccc1Nc1nc(Nc2ccc(F)cc2C(=O)NC[C@@H](O)CO)c2cc[nH]c2n1 [GSK1392956A],potency estimated from few doses,CLK1; [1],415 nM
same,potency estimated from few doses,CLK2,811 nM
same,potency estimated from few doses,CLK4; [1],684 nM
same,potency estimated from few doses,GAK,50.4 nM
same,potency estimated from few doses,MAPK10,92.1 nM
same,potency estimated from few doses,MAPK8,140 nM
same,potency estimated from few doses,MAPK9,531 nM
same,potency estimated from few doses,PTK2B,188 nM
same,potency estimated from few doses,PTK2,370 nM
same,potency estimated from few doses,TNK1,577 nM
same,potency estimated from few doses,TTK,53 nM
Fc1ccc(-c2nc[nH]c2-c2ccncc2)cc1 [SB-217360],potency estimated from few doses,CIT,926 nM
same,potency estimated from few doses,CSNK1A1,98 nM
same,potency estimated from few doses,CSNK1D,40.5 nM
same,potency estimated from few doses,CSNK1E,623 nM
same,potency estimated from few doses,MAPK14,445 nM
same,potency estimated from few doses,MAPK9,526 nM
same,potency estimated from few doses,MAPKAPK2,83.8 nM
same,potency estimated from few doses,PIK3CD,114 nM
same,potency estimated from few doses,PKN3,212 nM
same,potency estimated from few doses,PRKX,77.5 nM
same,potency estimated from few doses,PSMC3,1190 nM
same,potency estimated from few doses,RIPK2,99.5 nM
same,potency estimated from few doses,SIK3,1440 nM
same,potency estimated from few doses,TGFBR2,1140 nM

# Source: PMC11062922 (Nature Chemical Biology, 2023)
